Compounds with a hit are over-represented: about 9.4% of the library has one in this group of screens.
Pf growth 48h = inhibits P. falciparum growth in the first generation, 48 h; 310,000 tested, 5.9% active; Potency, µM (series often up to 28.7 µM), for inactives: top-dose activity change, negative = inhibition, usual class: inhibitors; P. falciparum luciferase growth in erythrocytes, 48 h; further: on the % scale 0 is the no-effect control and ±100 the full control effect
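First compound was added to culture medium, then infected red cells at 0.1% parasitemia and 2% hematocrit (final). After incubation at 37 C under 5% CO2, luciferase detection reagent was dispensed and light output recorded.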
SARS PLpro yeast = blocks SARS-CoV papain-like protease in a yeast assay; Potency, µM (titrated, usually from 32.9 µM), for inactives: at the highest dose activity, positive = growth rescue, actives largely listed as activators; AID 485353; 330,000 tested, 0.19% active; S. cerevisiae expressing SARS-CoV PLpro, growth rescue; calls by dose curve; further: 0% is about no effect; nearly all actives have a fitted effect of over 55% in size
Pf growth 96h = inhibits malaria parasite growth, 96 h; P. falciparum luciferase reporter growth, 96 h; Potency, µM (top dose mostly 28.7 µM), for the others: at the top dose activity change, negative = inhibition, most hits filed as inhibitors; 320,000 tested, 6.9% active; AID 504834; further: on the % scale 0 is the no-effect control and ±100 the full control effect
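Plates of compound plus infected erythrocytes (2% hematocrit, 0.05% parasitemia final) incubate 96 hours, 37 C, 5% CO2. Detection reagent added; reduced luminescence from the parasites' luciferase reporter flags inhibition.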
AMA1-RON2 inh = disrupts binding of P. falciparum AMA1 to RON2; AlphaScreen AMA1-biotinylated RON2 peptide binding; Potency, µM (highest dose often 58.2 µM), without a hit: at the highest dose activity change, negative = inhibition, usual class: inhibitors; 360,000 tested, 0.2% active;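 further: 0% = vehicle wells and -100% = peptide control; nearly all actives have a fitted effect of over 45% in size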
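AMA1 (3D7) with his tag at 25 nM final met compounds first, then biotinylated RON2 peptide at 25 nM; detection used donor plus acceptor beads, 10 µg/mL apiece, read by AlphaScreen after 30 min at room temperature.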
Starred values were filed as active, the others as inactive; ? = inconclusive; · = not tested or not shown; [ ] = dose if it differs, or a comment. Unless noted, the call rests on the fitted dose curve; in most records, active means well fitted curve in the direction sought with a large enough effect; inconclusive means small, poorly fitted or top-dose-only effect, or another doubt; inactive means no such curve, though single readings can be large; an effect the other way counts as inactive or inconclusive. Potency means the concentration at half of the fitted maximal effect.

SMILES	Pf growth 48h	SARS PLpro yeast	Pf growth 96h	AMA1-RON2 inh
Cc1cc(C)n(-c2ccc(NC(=O)C3CCN(Cc4cc(C)c(C)o4)CC3)cc2)n1	?	24%	-2%	3%
Cc1ccc(C)c(CN2CCC(n3nnc4cc(F)ccc43)CC2)c1	8.3µM*	2%	13µM*	-5%
Cc1noc(N)c1C(=O)Nc1ccccc1F	-6%	-18%	?	-14%
O=C1NC(=Nc2ccc(Cl)cc2)/C(=C/c2ccco2)S1	?	-4%	?	-2%
COC(=O)C1=C(c2ccc(OC(F)(F)F)cc2)C[C@@H]2CC[C@H]1N2C(=O)NCc1cccc2ccccc12	1.7µM*	0%	1.9µM*	0%
COc1ccc(OC)c(-n2nnnc2SCC(=O)Nc2ccc(C(=O)N3CCCCC3)cc2)c1	?	-1%	12µM*	6%
CCCCCc1cc(=O)oc2c(C(CCN3CCCC3)c3ccc(N(C)C)cc3)c(OC)cc(OC)c12 (stereo unspecified)	?	0%	9.3µM*	8.9µM*
O=C(NNC(=O)c1ccccc1F)c1ccco1	71%	1%	-11%	0%
O=C(COc1ccc(F)cc1Cl)Nc1cccc(S(=O)(=O)N2CCCCCC2)c1	?	-3%	13µM*	3%
CCC1C(=NO)C(CC)C(c2ccccc2)NC1c1ccccc1 (stereo unspecified)	12µM*	-4%	-29%	-15%
CC1(C)CC(=O)C(C(c2ccco2)C2C(=O)CC(C)(C)CC2=O)C(=O)C1	-6%	7%	100%	37%
CCn1c(=N)n(CC(O)c2ccccc2)c2ccccc21 (stereo unspecified)	?	·	-9%	-3%
Cc1cccc(CSCc2ccc(C(=O)NC(C)C)o2)c1	2%[0.00184 µM]	-1%	3.7µM*	-6%
COc1cc(NS(=O)(=O)c2ccc(NC(=S)NC(=O)c3sc4cc(F)ccc4c3Cl)cc2)nc(OC)n1	25%	-9%	?	-12%
CCOc1ccccc1NC(=O)CSc1nc2c(c(=O)n1C)SC(C)C2 (stereo unspecified)	?	-9%	?	-4%
COc1cc(/C=C/[N+](=O)[O-])ccc1OCc1cccc(C(=O)O)c1	43%	1%	11%	?
C=CCN1C(=O)C(CC(=O)NCC)SC1=Nc1cc(Cl)ccc1Cl (stereo unspecified)	43%	3%	1.2µM*	-2%
CCc1nnc2n1N=C(c1ccc(OC)cc1)CS2	-26%	-1%	?	-5%
COc1ccc(CCNCc2cccn2C)cc1	-17%	0%	1.5µM*	0%
CC(=O)c1ccc(N2CCN(C(=O)C3CCCN(c4ncnc5c4nc4n5CCCCC4)C3)CC2)cc1 (stereo unspecified)	13µM*	-6%	?	11%
C[C@H]1[C@@H](OC(=O)CCC(=O)O)OC2OC3(C)CC[C@H]4[C@H](C)CC[C@@H]1[C@@]24OO3 (stereo partly specified)	0.0019µM*	·	0.0013µM*	·
Cc1cccn2c(=O)c3cc(C(=O)O)n(C)c3nc12	15%	5%	18%	-8%
O=C(c1ccc(Cn2cc(Cl)cn2)o1)N1CCN(Cc2ccc3c(c2)OCO3)CC1	?	4%	13µM*	-7%
CCCCc1cc(=O)oc2c(CN3CCCC3)c(O)ccc12	?	0%	?	5%
CCN(C[C@H]1N[C@@](CC)(C(=O)OC)[C@H]2C(=O)N(C)C(=O)[C@@H]12)C(=O)NC(C)C	·	-2%	·	1%
SMILES	Pf growth 48h	SARS PLpro yeast	Pf growth 96h	AMA1-RON2 inh
Oc1ccc(/C=N/n2c3ccccc3c3ccccc32)cc1	·	-33%	-15%	-8%
COc1ccc(S(=O)(=O)N2CCCC2)cc1C(=O)N1CCOCC1	0%	4%	-7%	3%
COc1cc(OC)nc(-n2ncc(Br)c(Br)c2=O)n1	?	-57%	13µM*	4%
COC(=O)C1=C(c2ccc(OC)c(OC)c2)C[C@@H]2CC[C@H]1N2C(=O)N1CCc2cc(OC)c(OC)cc2C1	?	0%	?	-4%
CCn1c(SCc2nc3ccccc3nc2C)nnc1-c1cccs1	10µM*	-3%	-4%	21%
CC(C)c1ccc(NCCC(=O)c2ccc(Br)cc2)cc1	1%	16%	9.3µM*	-6%
COCCC(=O)N1CCc2ccc(NC(=O)c3ccc(C(F)(F)F)cc3)cc2C1	3%	-4%	0%	-9%
Cc1cc(N/N=C/c2ccc(O)cc2)c2cccc(C)c2n1	0.37µM*	-6%	9.3µM*	-14%

Compound activity: PubChem, National Center for Advancing Translational Sciences (NCATS)
